Compounds with a hit are over-represented: about 1.2% of the library has one in this group of screens.
RXFP1 antagonist – RXFP1 (human) relaxin receptor antagonism; activity change, negative = inhibition, % at 57.5 µM; Q9HBX9; hit rate 0.59% among 350,000; HEK293-RXFP1, relaxin-stimulated cAMP HTRF, 30 min; hits give low values;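 active = activity change of -60% or lower, but not beyond a set lower limit; inconclusive = change between -60% and -40%, or beyond the set limit; inactive = change above -40%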; also: % is scaled to controls: 0 for no effect and ±100 for the full control effect
Target sequence (Q9HBX9 whole entry, looked up): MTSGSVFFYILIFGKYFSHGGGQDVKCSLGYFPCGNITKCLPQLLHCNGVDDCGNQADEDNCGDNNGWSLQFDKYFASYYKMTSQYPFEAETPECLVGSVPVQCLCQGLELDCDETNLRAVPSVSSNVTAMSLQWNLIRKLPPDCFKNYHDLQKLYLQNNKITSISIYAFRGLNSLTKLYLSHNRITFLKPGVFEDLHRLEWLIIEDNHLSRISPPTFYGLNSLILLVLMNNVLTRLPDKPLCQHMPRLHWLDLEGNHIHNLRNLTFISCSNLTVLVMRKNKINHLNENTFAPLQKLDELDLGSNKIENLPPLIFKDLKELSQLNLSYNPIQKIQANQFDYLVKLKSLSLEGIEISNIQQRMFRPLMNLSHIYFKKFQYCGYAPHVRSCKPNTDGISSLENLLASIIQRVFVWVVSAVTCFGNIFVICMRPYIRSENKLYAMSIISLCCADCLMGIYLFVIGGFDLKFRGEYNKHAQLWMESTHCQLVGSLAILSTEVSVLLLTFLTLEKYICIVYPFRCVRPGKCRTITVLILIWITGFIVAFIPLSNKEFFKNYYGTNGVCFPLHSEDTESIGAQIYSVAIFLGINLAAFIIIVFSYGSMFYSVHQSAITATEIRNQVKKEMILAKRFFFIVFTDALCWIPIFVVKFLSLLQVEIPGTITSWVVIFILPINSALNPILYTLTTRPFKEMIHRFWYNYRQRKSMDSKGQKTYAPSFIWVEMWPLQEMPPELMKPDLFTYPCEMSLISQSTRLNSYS
Akt phos inh – Akt phosphorylation inhibition | Neuro2A IGF-stimulated pAkt S473 HTRF, 20 min; hits give low values | activity change, % for hits at 50 µM | hit rate 0.32% among 360,000 | AID 651550; in the data active = activity change below about -80%; inconclusive = mostly about -51% to -80%; also: % is scaled to controls: 0 for no effect and ±100 for the full control effect
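Neuro2A cells in DMEM with 0.5% FBS, overnight at 37 deg C, given compound at single 50 µM final, then IGF (6 nM final) for 20 min at 37 deg C. Lysed; phospho-Akt Ser473 by HTRF after 24 h, 665/615 ratio.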
gsp antagonist – antagonizes gsp, the McCune-Albright syndrome mutation | gsp-mutant cells, cAMP HTRF, 30 min | Potency, µM (highest dose often 76.9 µM), for the others: at the highest dose activity change, negative = inhibition, most hits filed as inhibitors | hit rate 0.4% among 340,000; calls by dose curve; cell line not stated here;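 also: intracellular cAMP measured with PDE inhibitor Ro 20-1724 present during compound exposure; potency is read from the fitted curve at half-maximal effect; % is scaled to controls: 0 for no effect and ±100 for the full control effect; nearly all actives have a fitted effect of over 65% in size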
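Cells, 2000/well, grown 16–24 h in DMEM 10% FBS with 0.5 mg/ml G418, then compounds plus […] (300 uM addition stock), 30 min at 37C. cAMP read by HTRF (cAMP-d2 and anti-cAMP antibody-K in lysis buffer) after 30 min RT.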
RXFP1 ag – agonists of human relaxin receptor RXFP1. Q9HBX9. HEK293T-RXFP1 cAMP TR-FRET, 30 min; response scale: percent of porcine relaxin response, buffer zero. Potency, µM (top dose mostly 57.5 µM), inactives show at the highest dose activation, usual class: activators. hit rate 0.3% among 370,000; active = well fitted activation curve with a large enough effect; inconclusive = small, poorly fitted or top-dose-only effect; also: potency is read from the fitted curve at half-maximal effect; % is scaled to controls: 0 for no effect and ±100 for the full control effect; nearly all actives have a fitted effect of over 60% in size
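HEK293T cells stably expressing RXFP1 were pretreated with the PDE4 inhibitor Ro 20174, exposed to compounds for 30 min at 37C, lysed, and cAMP was read by TR-FRET. Data normalized to buffer (basal) and 29 nM porcine relaxin (100%).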
gsp ag – activates gsp, the McCune-Albright syndrome mutation; hit rate 0.13% among 340,000; gsp mutant cells, cAMP HTRF, 30 min; Potency, µM (series often up to 76.9 µM), for inactives: at the top dose activation (cAMP increase), actives largely listed as activators; AID 624287; active = well fitted activation curve with a large enough effect; inconclusive = small, poorly fitted or top-dose-only effect, or another doubt; inactive = no such curve, though single readings can be large or run the other way; cell line not stated here;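 also: phosphodiesterase inhibitor Ro 20-1724 added with compounds to block cAMP breakdown; potency is read from the fitted curve at half-maximal effect; nearly all actives have a fitted effect of over 60% in size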
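Cells in DMEM/10% FBS with G418 were pretreated with compounds in DMSO plus […] (300 uM stock) for 30 min at 37C. cAMP was measured by HTRF (cAMP-d2 plus anti-cAMP antibody-K) after 30 min at room temperature.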
* hit, by the source's call; i = inactive; u = inconclusive; x = not tested or not shown; [ ] = dose if it differs, or a comment.

SMILES	RXFP1 antagonist	Akt phos inh	gsp antagonist	RXFP1 ag	gsp ag
CN(C)c1cc(NC(=O)CNC(C)(C)C)c(O)c2c1C[C@@H]1C[C@H]3[C@H](N(C)C)C(=O)C(C(N)=O)=C(O)[C@@]3(O)C(=O)C1=C2O	8.4	x	x	x	x
NCc1ccccc1Sc1ccccc1CO	-16.4	x	x	x	x
COc1cc(C(=O)Nc2cccc(-c3nnc(-c4ccco4)o3)c2)ccc1OC(C)=O	-65.0*	i	-23.5%	4.5%	-9.3%[15.4 µM]
CCOC(=O)CSc1nnc2n(-c3ccccc3)c(=O)c3c4c(sc3n12)CC(C(C)(C)C)CC4 (centres undefined)	-68.6*	x	x	4.4%	x
O=c1c2cnn(-c3ccc(Cl)cc3)c2ncn1Cc1cccc(C(F)(F)F)c1	-3.1	x	x	-1.1%	x
CC(=O)c1c(C)[nH]c(C(=O)COc2ccc(C#N)cc2)c1C	-8.1	i	-12.5%	18.5%	2.7%
O=c1c2ccccc2nc(COc2ccccc2)n1/N=C/c1ccc(O)cc1O	-70.9*	i	u	4.7%	12.2%
CCc1nnc(NC(=O)CSc2nccn2Cc2ccccc2)s1	x	x	x	-0.6%	x
CC1(C)O[C@@H]2C[C@H]3[C@@H]4CCC5=CC(=O)CC[C@]5(C)[C@@]4(F)[C@@H](O)C[C@]3(C)[C@]2(C(=O)CCl)O1	-73.4*	i	-20.8%	-2.7%	x
CN1C(=O)/C(=C/c2cccc(Cl)c2)Sc2ccc(C(=O)N3CCCC3)cc21	2.4	i	8.91µM*	0.0%	-0.1%
N=C1N=C(N)c2cc3ccccc3cc21	-80.4*	x	x	x	x
Clc1cccc(Cl)c1/C=C/c1nc2ccccc2[nH]1	5.5	i	28.2µM*	5.1%	-1.1%
COc1ccc(NC(=O)C(NC(=O)C2CCC(C)CC2)C(C)C)cc1 (centres undefined)	-4.8	x	x	-0.7%	x
Cn1ccc2cc(-c3ccc4ncnc(NCc5cccnc5)c4c3)ccc21	x	x	x	2.4%	x
Nc1nonc1-n1nnc(C(=O)N/N=C/c2ccc(Br)cc2)c1-c1ccc2c(c1)OCO2	u	i	u	0.2%	18.2%
Cc1ccc(NC(=O)c2nc(S(C)(=O)=O)ncc2N(Cc2ccc(C(C)(C)C)cc2)Cc2ccco2)cc1C	-16.6	x	x	6.0%	x
CC(=O)Nc1ccc(OCc2cccc([N+](=O)[O-])c2)cc1	16.2	i	0.6%	2.5%	11.4%[15.4 µM]
O=C(Cc1ccc(F)cc1)N/N=C/c1ccccn1	4.3	i	13.5%	2.0%	-29.0%
O=C(OCc1ccccc1)c1cnc(Cl)c(Cl)c1	-11.1	i	-11.5%	8.2%	-10.2%[15.4 µM]
COc1ccc2c(c1)c(CC(=O)NCc1cc([N+](=O)[O-])ccc1O)c(C)n2C(=O)c1ccc(Cl)cc1	-84.1*	i	35.5µM*	4.8%	7.9%
Cc1cccc(OCC(=O)NNc2c3ccccc3nc3ccccc23)c1	u	i	22.4µM*	-0.2%	-4.6%
Cc1cccc(NC(=O)CSc2ncc(-c3ccc(Br)cc3)[nH]2)c1	-13.9	x	x	1.0%	x
COc1ccc2nc(NC(=O)c3cc(C)oc3C)sc2c1	-16.2	i	4.4%	2.0%	18.4%
COc1ccc(N2C(=O)C3CCCN3C2c2ccc(C)o2)cc1 (centres undefined)	x	i	50.1µM*	3.4%	-5.8%
COc1ccc(CNS(=O)(=O)c2ccc(-c3cc(C(F)(F)F)on3)s2)cc1OC	-24.1	x	x	1.9%	x
SMILES	RXFP1 antagonist	Akt phos inh	gsp antagonist	RXFP1 ag	gsp ag
COc1cc(N2C(=O)C=CC2=O)ccc1N1C(=O)C=CC1=O	u	i	50.1µM*	x	-0.1%
Clc1ccc(/C=C/c2nc3ccccc3[nH]2)cc1	-1.9	i	-15.6%	10.5%	-9.0%
CCC1S/C(=C(\C#N)C(=O)NCc2ccco2)N(c2ccc(F)cc2)C1=O (centres undefined)	-11.9	i	2.3%	0.2%	12.7%
COc1cc(/C=N/NC(=O)c2ccccn2)ccc1OC(=O)c1ccccc1Br	-97.3*	i	u	0.1%	-16.2%[15.4 µM]
O=C(CSc1ncc2c(n1)-c1cc(Cl)ccc1N(Cc1ccccc1)S2(=O)=O)NCc1ccccc1	x	x	x	1.5%	x
Cn1c(NC(=O)c2ccc(Br)o2)cc(=O)n(C)c1=O	-4.6	-116.0%*	-0.8%	3.1%	5.0%
COCCCNC(=O)c1cc2c(=O)n3cccc(C)c3nc2n(C(C)C)c1=N	4.5	i	0.7%	14.7%	22.4µM*
Cc1nc2ncnn2c(N2CCN(C(c3ccccc3)c3ccccc3)CC2)c1C	-115.6*	i	-35.8%	0.0%	0.9%
CC1CC(=O)c2cnc(Nc3ccccc3)nc2C1 (centres undefined)	4.0	i	2.1%	-0.1%	3.9%
CCN(CC)c1ccc(NC(=O)c2cnn3c(C(F)F)cc(-c4ccccc4)nc23)cc1	-6.0	x	x	2.2%	x
COC(=O)C1=C(C)NC(C)=C(C(=O)OCCc2ccc(N3CCN(C(c4ccccc4)c4ccccc4)CC3)cc2)C1c1cccc([N+](=O)[O-])c1 (centres undefined)	7.6	x	x	x	x
CCCn1c(=O)c(C(=O)Nc2ccccc2C(=O)OC)c(O)c2ccccc21	-18.5	-104.1%*	3.1%	2.4%	-2.9%
C=CCNCCOCCOc1ccc(C)cc1[N+](=O)[O-]	7.4	i	7.2%	-0.3%	-5.5%
COc1ccccc1OCC(=O)c1[nH]c(C)c(C(C)=O)c1C	-14.9	i	25.1µM*	-2.8%	2.1%
COC(=O)c1cccc(NC(=O)NC(=O)c2ccccc2Cl)c1	-6.2	i	4.0%	0.7%	22.1%
CCCN1C(=O)S/C(=C\c2ccc(N3CCOCC3)o2)C1=O	-36.6	i	-2.4%	-5.1%	1.5%[15.4 µM]
Cc1cccc(C(=O)NCc2cn3cccc(C)c3n2)c1	6.2	x	x	-0.3%	x
CC(=O)Nc1ccc(NC(=O)Nc2cccc(Cl)c2)cc1	2.4	i	-4.0%	0.3%	22.8%
CC(C)(C)c1ccc(-c2nc3cc(N)ccc3o2)cc1	-83.7*	i	1.8%	7.8%	17.0%
CN1/C(=C/C(=O)c2ccc(Cl)cc2)Sc2cc3c(cc21)OCO3	-19.2	i	31.6µM*	3.0%	-76.5%
CCCCSc1nnc(-c2ccc(C)cc2)n1C	-14.8	-112.5%*	4.1%	-1.5%	-11.8%
Cc1ccc2c(C)c(C(=O)NCCN3CCCC(O)C3)oc2c1C (centres undefined)	-111.8*	x	5.4%	1.6%	-11.4%
CN(C(=O)COC(=O)CSc1ccc([N+](=O)[O-])cc1)C1CCS(=O)(=O)C1 (centres undefined)	-100.5*	i	-0.9%	-0.2%	7.6%[15.4 µM]
CCC(Sc1nc2cc3c(cc2c(=O)n1CCCC(=O)NCc1ccc2c(c1)OCO2)OCO3)C(=O)NCCCOC (centres undefined)	-105.8*	x	x	1.6%	x
Cc1nn(CC(=O)Nc2ccc(OC(F)(F)F)cc2)c(=O)c2c(C)n(-c3ccc(Cl)cc3)nc12	-18.8	x	x	4.6%	x
CCOc1ccc(CCNC(=O)c2cc3c(=O)oc4ccc(C)cc4c3s2)cc1OCC	x	x	x	0.7%	x
CN1CCC(N(Cc2cccs2)c2ccccc2)CC1	-10.2	x	x	x	x
N#Cc1ccc(-c2ccc(OCC(O)Cn3nnc4ccccc43)cc2)cc1 (centres undefined)	-4.7	i	31.6µM*	-0.4%	-5.0%

Source: PubChem BioAssay (National Center for Advancing Translational Sciences (NCATS))
